Reference: PubChem BioAssay
Entries with a potency or affinity are not part of this list. Results filed as inconclusive are left out. The source made the active and inactive calls. Unless noted, how the calls were made is not given here.

Legend:
[1] = cytotoxicity in PAX8-dependent RMG-1 cells, dose response, cell-based, cherry-pick (AID 687029;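 active means signal drop whose fitted half-maximal concentration is at most twice the top valid dose, in every test run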;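 further: cells exposed to compound for 96 hours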)
[2] = cytotoxicity in IOSE-T80 ovarian epithelial cells, dose response, selectivity assay for PAX8 inhibitor project, cell-based, cherry-pick (AID 687032;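 active means fitted half-maximal concentration for viability loss no higher than twice the top valid dose, in every repeat run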;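 further: cells exposed to compound for 96 h before reading; 0% = neutral control wells and -100% = 2 µM mitoxantrone kill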)
[3] = inhibitors of CMV-promoter luciferase reporter, dose response, counter-screen for Pax8 inhibitor project, cell-based, HEK293, luminescence, dry powder (AID 743020;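 active means signal-lowering compounds whose fitted half-maximal concentration is at or below twice the top tested dose in every run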;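 further: HEK293 cells stably expressing the CMV luciferase reporter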)
[4] = non-specific cell cytotoxicity, dose response, cytotoxicity control for PAX8 inhibitor project, plate reader, dry powder samples (AID 743021)
[5] = IGROV1 ovarian cancer cell cytotoxicity, dose response, PAX8 inhibitor project, plate reader, dry powder samples (AID 743043);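 further: more negative means fewer viable cells or more cytotoxicity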
[6] = NIH:OVCAR-3 ovarian cancer cell cytotoxicity, dose response, PAX8 inhibitor project, plate reader, dry powder samples (AID 743044); settings: max activity: at 35 µM, hits give low values unless noted
[7] = IOSE-T80 ovarian epithelial cell cytotoxicity, dose response, cytotoxicity control for PAX8 inhibitor project, plate reader, dry powder samples (AID 743045);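 further: 0% = neutral control median and -100% = positive control median; more negative values mean more cell killing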
[8] = A2780 ovarian cancer cell cytotoxicity, dose response, cytotoxicity control, plate reader, dry powder samples (AID 743046);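 further: 0% = neutral control wells and -100% = cytotoxic reference compound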

Measured: max activity

C[C@@H]1CN([C@H](C)CO)C(=O)c2cc(NS(=O)(=O)c3cccs3)ccc2O[C@@H](C)CCCCO[C@H]1CN(C)Cc1ccc(C(F)(F)F)cc1
inactive: [1] | [2] | [3] | [4] | [5] | [6] -10.6% [at 16 µM, hits give low values] | [7] | [8]

C[C@@H]1CCCCO[C@@H](CN(C)Cc2ccncc2)[C@H](C)CN([C@H](C)CO)C(=O)c2cc(NC(=O)Nc3ccc(C(F)(F)F)cc3)ccc2O1
inactive: [1] | [2] | [3] | [4] | [5] | [6] 17.2% [at 4.2 µM, hits give low values] | [7] | [8]

C[C@H](CO)N1C[C@H](C)[C@H](CN(C)S(=O)(=O)c2ccc(F)cc2)OCCCC[C@H](C)Oc2ccc(NC(=O)Nc3ccc(F)cc3)cc2C1=O
inactive: [1] | [2] | [3] | [4] | [5] | [6] -19% [at 16 µM, hits give low values] | [7] | [8]

C[C@@H]1CN([C@@H](C)CO)C(=O)Cc2cc(NC(=O)Nc3ccc(C(F)(F)F)cc3)ccc2O[C@H]1CN(C)C(=O)Nc1ccc(C(F)(F)F)cc1
inactive: [1] | [2] | [3] | [4] | [5] | [6] -32.2% | [7] | [8]

C[C@H](O)C#Cc1ccc2c(c1)O[C@@H](CN(C)Cc1ccc(-c3ccccc3)cc1)[C@@H](C)CN([C@@H](C)CO)S2(=O)=O
inactive: [1] | [2] | [3] | [4] | [5] | [6] -22.5% | [7] | [8]

COc1ccc(NC(=O)Nc2ccc3c(c2)C(=O)N([C@@H](C)CO)C[C@@H](C)[C@@H](CN(C)Cc2ccc(Cl)c(Cl)c2)OCCCC[C@@H](C)O3)cc1
inactive: [1] | [2] | [3] | [4] | [5] | [6] -14.2% | [7] | [8]

Cc1ccc(S(=O)(=O)N(C)C[C@@H]2OCCCC[C@H](C)Oc3ccc(NS(=O)(=O)c4cccs4)cc3C(=O)N([C@H](C)CO)C[C@H]2C)cc1
inactive: [1] | [2] | [3] | [4] | [5] | [6] 5.96% | [7] | [8]

C[C@H](CO)N1C[C@H](C)[C@H](CN(C)C(=O)c2ccccc2)OCCCC[C@H](C)Oc2ccc(NC(=O)Nc3ccc(C(F)(F)F)cc3)cc2C1=O
inactive: [1] | [2] | [3] | [4] | [5] | [6] 16.6% [at 0.5 µM, hits give low values] | [7] | [8]

CCCC#Cc1ccc2c(c1)O[C@H](CN(C)Cc1ccccc1)[C@@H](C)CN([C@H](C)CO)S2(=O)=O
inactive: [1] | [2] | [3] | [4] | [5] | [6] 7.94% [at 1 µM, hits give low values] | [7] | [8]

COc1cccc(S(=O)(=O)Nc2ccc3c(c2)[C@H]2C[C@H](CC(=O)NCc4ccccc4F)O[C@H](CO)[C@H]2O3)c1
inactive: [1] | [2] | [3] | [4] | [5] | [6] 44.6% [at 0.5 µM, hits give low values] | [7] | [8]

C[C@H]1CN([C@@H](C)CO)C(=O)c2c(c3ccccc3n2C)-c2ccccc2CO[C@H]1CN(C)S(=O)(=O)c1ccc(C(F)(F)F)cc1
inactive: [1] | [2] | [3] | [4] | [5] | [6] -24.4% | [7] | [8]

O=C(C[C@H]1C[C@@H]2c3cc(NC(=O)Nc4ccc(C(F)(F)F)cc4)ccc3O[C@@H]2[C@@H](CO)O1)NCCc1ccccc1
inactive: [1] | [2] | [3] | [4] | [5] | [6] -7.36% [at 8 µM, hits give low values] | [7] | [8]

CS(=O)(=O)N1C[C@@H]2N[C@H](C1)[C@@H]2c1ccc(-c2ccccc2)cc1
inactive: [1] | [2] | [3] | [4] | [5] | [6] 15.8% [at 1 µM, hits give low values] | [7] | [8]

Cc1ccc(S(=O)(=O)N(C)C[C@@H]2OCCCC[C@H](C)Oc3ccc(NS(=O)(=O)c4ccc(F)cc4)cc3C(=O)N([C@H](C)CO)C[C@H]2C)cc1
inactive: [1] | [2] | [3] | [4] | [5] | [6] -6.55% | [7] | [8]

C[C@@H]1CN([C@@H](C)CO)C(=O)c2c(c3ccccc3n2C)-c2ccccc2CO[C@H]1CN(C)S(=O)(=O)c1cccc(F)c1
inactive: [1] | [2] | [3] | [4] | [5] | [6] -19.9% [at 16 µM, hits give low values] | [7] | [8]

N#Cc1cccc(-c2ccc3c(c2)[C@@H]2[C@@H](CCN2C(=O)C2CCCCC2)[C@@H](CO)N3)c1
inactive: [1] | [2] | [3] | [4] | [5] | [6] 11.5% [at 16 µM, hits give low values] | [7] | [8]

C[C@H](O)C#Cc1ccc2c(c1)O[C@H](CN(C)Cc1ccc(-c3ccccc3)cc1)[C@H](C)CN([C@@H](C)CO)S2(=O)=O
inactive: [1] | [2] | [3] | [4] | [5] | [6] 54.2% [at 0.5 µM, hits give low values] | [7] | [8]

C[C@@H]1CN([C@@H](C)CO)C(=O)c2cc(NC(=O)Nc3ccc(C(F)(F)F)cc3)ccc2O[C@@H](C)CCCCO[C@@H]1CN(C)Cc1ccccc1
inactive: [1] | [2] | [3] | [4] | [5] | [6] -20.5% [at 16 µM, hits give low values] | [7] | [8]

COc1ccc(S(=O)(=O)N(C)C[C@H]2OCCCC[C@@H](C)Oc3ccc(NS(=O)(=O)c4c(C)noc4C)cc3C(=O)N([C@H](C)CO)C[C@H]2C)cc1
inactive: [1] | [2] | [3] | [4] | [5] | [6] -13.5% | [7] | [8]

C[C@@H]1CN([C@@H](C)CO)C(=O)c2cc(NS(=O)(=O)c3ccc(F)cc3)ccc2O[C@@H]1CN(C)Cc1ccc(C(F)(F)F)cc1
inactive: [1] | [2] | [3] | [4] | [5] | [6] -27.7% | [7] | [8]

C[C@H](CO)N1C[C@H](C)[C@H](CN(C)Cc2ccc(C(F)(F)F)cc2)Oc2ccc(NS(=O)(=O)c3ccc(F)cc3)cc2CC1=O
inactive: [1] | [2] | [3] | [4] | [5] | [6] 12.3% [at 16 µM, hits give low values] | [7] | [8]

C[C@H]1CCCCO[C@H](CN(C)Cc2ccc(Cl)c(Cl)c2)[C@@H](C)CN([C@@H](C)CO)C(=O)c2cc(NC(=O)Nc3ccccc3)ccc2O1
inactive: [1] | [2] | [3] | [4] | [5] | [6] -18.6% | [7] | [8]

COCCNC(=O)C[C@@H]1C[C@H]2c3cc(NC(=O)Nc4ccc(C(F)(F)F)cc4)ccc3O[C@H]2[C@H](CO)O1
inactive: [1] | [2] | [3] | [4] | [5] | [6] -18.8% | [7] | [8]

C[C@@H]1CN([C@H](C)CO)C(=O)c2cc(NS(=O)(=O)c3ccccc3)ccc2O[C@@H](C)CCCCO[C@H]1CN(C)Cc1ccc(Cl)c(Cl)c1
inactive: [1] | [2] | [3] | [4] | [5] | [6] 22% [at 0.5 µM, hits give low values] | [7] | [8]

C[C@@H]1CN([C@@H](C)CO)C(=O)c2c(c3ccccc3n2C)-c2ccccc2CO[C@H]1CN(C)S(=O)(=O)c1ccccc1F
inactive: [1] | [2] | [3] | [4] | [5] | [6] -17.2% [at 18 µM, hits give low values] | [7] | [8]

C[C@@H]1CCCCO[C@@H](CN(C)Cc2ccccc2)[C@H](C)CN([C@H](C)CO)C(=O)c2cc(NC(=O)Nc3ccc(C(F)(F)F)cc3)ccc2O1
inactive: [1] | [2] | [3] | [4] | [5] | [6] -20.2% [at 16 µM, hits give low values] | [7] | [8]

CC(C)CC#Cc1ccc2c(c1)O[C@@H](CN(C)S(=O)(=O)c1ccc(F)cc1)[C@H](C)CN([C@@H](C)CO)S2(=O)=O
inactive: [1] | [2] | [3] | [4] | [5] | [6] 21.6% [at 4.2 µM, hits give low values] | [7] | [8]

C[C@@H]1CCCCO[C@@H](CN(C)Cc2ccc(Cl)c(Cl)c2)[C@H](C)CN([C@@H](C)CO)C(=O)c2cc(NS(=O)(=O)c3ccc(Cl)cc3)ccc2O1
inactive: [1] | [2] | [3] | [4] | [5] | [6] 10.4% [at 0.5 µM, hits give low values] | [7] | [8]

COc1ccc(-c2ccc3c(c2)[C@@H]2[C@@H](CCN2C(=O)C2CCCC2)[C@H](CO)N3C)cc1
inactive: [1] | [2] | [3] | [4] | [5] | [6] -19.3% [at 18 µM, hits give low values] | [7] | [8]

Cc1ccc(S(=O)(=O)N(C)C[C@@H]2OCCCC[C@@H](C)Oc3ccc(NS(=O)(=O)c4ccc(Cl)cc4)cc3C(=O)N([C@H](C)CO)C[C@H]2C)cc1
inactive: [1] | [2] | [3] | [4] | [5] | [6] -13.3% [at 4.2 µM, hits give low values] | [7] | [8]
